# TEAD-YAP inh: TEAD-YAP interaction inhibition; HEK-TIYL cells, TEAD-Gal4/YAP UAS-luciferase luminescence; inhibition, % at 9.12 µM; hit rate 1.4% among 640,000; in the data active = inhibition above about 32%;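 also: 0% = median of test compound wells and 100% = reference inhibitor wells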
# FBW7 activator: human FBW7 E3 ligase activation, primary screen | AlphaScreen FBW7–phospho-cyclin E peptide binding, activator screen | normalized activity (activation), % at 26.1 µM | hit rate 0.13% among 650,000 | AID 1259310; in the data active = normalized activity above about 1.9%;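 also: purified mutant Fbw7 with reduced substrate affinity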
# Target sequence (Q969H0 whole entry, looked up): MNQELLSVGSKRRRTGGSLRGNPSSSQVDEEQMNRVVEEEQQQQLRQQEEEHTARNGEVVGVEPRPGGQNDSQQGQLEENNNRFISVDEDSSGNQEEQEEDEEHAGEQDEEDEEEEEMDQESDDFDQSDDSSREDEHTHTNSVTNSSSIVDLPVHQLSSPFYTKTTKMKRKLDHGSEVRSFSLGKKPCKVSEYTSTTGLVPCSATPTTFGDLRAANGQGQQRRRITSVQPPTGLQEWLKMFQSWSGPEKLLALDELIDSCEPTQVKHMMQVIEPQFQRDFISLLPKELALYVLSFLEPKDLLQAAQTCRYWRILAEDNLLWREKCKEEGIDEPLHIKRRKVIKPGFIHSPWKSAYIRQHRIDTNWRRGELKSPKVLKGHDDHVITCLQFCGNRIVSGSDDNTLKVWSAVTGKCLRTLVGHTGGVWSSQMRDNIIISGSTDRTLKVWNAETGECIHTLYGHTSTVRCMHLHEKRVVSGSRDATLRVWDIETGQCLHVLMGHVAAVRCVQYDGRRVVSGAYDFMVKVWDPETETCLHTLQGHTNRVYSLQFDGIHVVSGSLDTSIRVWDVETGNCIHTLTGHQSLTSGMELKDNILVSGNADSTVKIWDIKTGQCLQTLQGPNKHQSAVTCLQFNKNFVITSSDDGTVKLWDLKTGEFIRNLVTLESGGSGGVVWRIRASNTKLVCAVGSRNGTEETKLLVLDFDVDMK
# MITF inh: blocks human microphthalmia-associated transcription factor | inhibition, % at 2.6 µM | hit rate 0.91% among 650,000 | AlphaScreen MITF homodimerization, bead proximity signal | O75030; in the data active = inhibition above about 50%;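 also: 0% = vehicle wells with protein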
# GPR151 ag: human GPR151 activation. Q8TDV0. PathHunter beta-arrestin GPR151 cells, luminescence. activation, % at 11.2 µM. hit rate 1% among 650,000. AID 1508602; in the data active = activation above about 4.9%;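 also: 0% = median of compound wells and 100% = cells with positive control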
# GPR151 conf act: human GPR151 activation, confirmation screen; shares compounds with GPR151 ag; GPR151 PathHunter beta-arrestin cells, luminescence, 90 min; % of EA-reagent control over plate median; activation, % at 11.2 µM; 6,700 tested, under 10 active;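 active = mean percent activation across replicates above the confirmation screen cutoff of 4.91%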
# GPR119 counter: activates human GPR119 in a GPR151 counter-screen; shares compounds with GPR151 ag; GPR119 PathHunter beta-arrestin cells, luminescence, 90 min; 0 = compound-well median, 100 = enzyme-acceptor control; activation, % at 11.2 µM; hit rate 0.3% among 6,700; AID 1508611;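 active = mean percent activation in the counterscreen above 29.09%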;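 also: counterscreen on off-target GPR119 to flag nonselective hits from the GPR151 activator screen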
# Numbers without * were called inactive; · = no result shown. Shown are actives, neighbours in structure and some others; about 3.5% of the full set was active somewhere.
SMILES,TEAD-YAP inh,FBW7 activator,MITF inh,GPR151 ag,GPR151 conf act,GPR119 counter
O=c1c2ccccc2ncn1CCOCCOc1cccc2ccccc12,0.3,0.0,9.1,0.6,·,·
Cc1ccc(S(=O)(=O)/N=C(\CN2CCCCC2)N2CCCCC2)cc1,1.9,0.0,4.5,5.4*,-0.5,-5.6
CC1(C)CC(=O)c2c(oc3c(Cl)cc(NS(=O)(=O)c4ccc5ccccc5c4)cc23)C1,-0.4,1.8,19.0,10.2*,0.6,14.3
NS(=O)(=O)c1ccc(CNC(=O)c2cc(Cl)ccc2Cl)cc1,3.9,-0.1,-8.0,1.4,·,·
CC1CCN(C(c2cccc(F)c2)c2sc3ncnn3c2O)CC1 (centres undefined),-0.2,0.0,20.3,-0.9,·,·
CC(C)C(NC(=O)C1CCCCC1)C(=O)Nc1ccncc1 (centres undefined),5.6,0.1,-1.7,5.6*,0.3,8.7
CC1(C)CC2(C)N(O)C(=O)CN2C(=S)N1 (centres undefined),3.2,0.0,1.5,-0.5,·,·
COc1ccc(Cl)cc1NC(=O)c1cc(S(=O)(=O)N2CCCCCC2)ccc1F,1.5,0.1,-6.1,5.7*,-0.3,-9.3
COc1ccc(-c2nnc(SCc3nc4ccccc4[nH]3)n2-c2ccccc2)cc1OC,-13.3,0.2,-13.8,5.0*,-0.6,-1.9
COc1ccc(/C=C2\C(=O)NC(=O)N(c3ccc(Br)cc3)C2=O)c(OC)c1,-6.2,-0.1,-2.4,7.3*,-0.2,3.7
Cc1ccc(SCC(=O)Nc2cccc3ncccc23)cc1,4.3,0.1,10.7,6.0*,0.8,-9.4
O=C(Nc1ccnn1C1CCN(Cc2ccccc2OCCO)CC1)c1cccc(F)c1,-6.3,0.0,-10.0,5.9*,0.5,-3.1
O=[N+]([O-])c1cc(S(=O)(=O)N2CCOCC2)ccc1N/N=C/c1ccc(F)c(F)c1,9.4,0.0,15.3,-0.3,·,·
CC12CN3CC(C)(CN(C1)C3c1ccccc1Cl)C2 (centres undefined),5.0,-0.1,9.2,5.5*,-0.7,-5.2
COc1ccc(NC(=O)CSc2nc3ccccc3c(=O)n2CCCC(=O)NCc2ccccc2)c(OC)c1,-0.5,0.0,2.8,7.5*,-0.8,-22.7
CCOC(=O)c1cccc(Nc2nc(-c3ccccc3Cl)nc3ccccc23)c1,11.3,0.0,2.5,0.2,·,·
COc1ccc(C2=NS(=O)(=O)N(C)C(C(=O)N(C)C3CCCCC3)=C2)cc1,0.5,-0.1,-9.4,11.2*,-0.8,-7.8
Cc1ccnc(NC(=O)CCC(=O)N(CC(=O)NC(C)(C)C)c2cccc(C)c2C)c1,-13.2,0.0,-16.4,0.2,·,·
Cc1ccnc(NC(=O)C2(c3cccs3)CCOCC2)c1,19.7,0.0,-6.9,5.3*,-1.2,-4.7
C=CCc1cccc(/C=C/C(=O)c2c(O)cc(C)oc2=O)c1O,-4.6,-0.1,-5.8,5.9*,-0.5,8.5
O=C(COc1ccc(Cl)cc1)NCCCS(=O)(=O)N1CCN(c2ccccn2)CC1,25.9,-0.1,-7.7,1.8,·,·
Cc1cc(C(=O)COC(=O)c2ccc(O)cc2O)c(C)n1-c1ccc2c(c1)OCO2,2.4,-0.1,-0.9,5.3*,-0.2,1.0
COc1cccc(NC(=O)c2ccc(-c3ccsc3)nc2N2CCOCC2)c1,-10.4,-0.2,3.3,9.3*,1.2,3.8
Cc1ccc(C2=NC(c3ccncc3)NC(c3ccccc3O)C2)cc1 (centres undefined),-48.1,0.5,-11.6,-0.9,·,·
Cc1nn(-c2ccccc2)c(Cl)c1/C=N\O,-5.4,-0.1,-5.0,5.1*,2.9,4.8
SMILES,TEAD-YAP inh,FBW7 activator,MITF inh,GPR151 ag,GPR151 conf act,GPR119 counter
COc1ccc(C2/C(=C(\O)c3ccc(Cl)cc3)C(=O)C(=O)N2c2ccccc2C)cc1 (centres undefined),-12.8,0.0,0.9,1.0,·,·
O=C(COc1ccc(C(=O)N2CCN(c3ccccc3Cl)CC2)cc1)C1CC1,-10.6,-0.2,1.1,0.0,·,·
CCOC(=O)C1(CC2CCCCO2)CCN(CCCSC)CC1 (centres undefined),-2.5,0.0,-0.3,6.6*,0.4,-9.2
O=c1n(-c2ccccc2)c(=O)n2n1CC[C@@H]1/C(=N/OCc3ccccc3)[C@H]3O[C@H]3[C@@H](O)[C@@H]12,·,0.4,-27.1,-0.5,·,·
O=C([C@H](O)c1cccc(Cl)c1)N1CCCN(S(=O)(=O)c2cccc3cnccc23)CC1,8.0,0.0,3.3,0.9,·,·
C#CCOCC1CCN(C(=O)CCn2cnc3ccccc3c2=O)CC1,1.5,0.1,-6.2,0.5,·,·
Cc1ccc(NC(=O)CN(C)C(=O)COc2ccc(C#N)cc2)cc1,3.8,0.1,8.3,0.1,·,·
Cc1cc2ncn(S(=O)(=O)c3ccc(S(=O)(=O)N4CCCCC4)cc3)c2cc1C,-6.1,0.8,15.6,7.7*,-0.3,-11.4

# Screening results (PubChem BioAssay)
